About 8,800 targets were measured; listed, in parts, are those with a hit and a random draw of the rest. About 0.5% of all pairs of compound and target were hits. A number with no mark means an inactive call.
What was measured:
Assay in all cases: log2 fold change, soluble protein after heating vs DMSO (PISA); higher = thermal stabilisation; K562 lysate, 10 uM; active = over 0.2 and 3.5 SD of the protein, either way, in both replicates (recomputed)
erlotinib = compound: C#Cc1cccc(Nc2ncnc3cc(OCCOC)c(OCCOC)cc23)c1 [erlotinib]
Method in brief: (§1)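 K562 pellets were dounce-homogenised in PBS pH 7.4 with 1 mM MgCl2, and the crude extract at 1 mg/mL protein was treated with 10 μM compound for 30 min. Aliquots were heated for 3 min across 48°C-58°C, pooled, and brought to 0.5% NP-40 at 4°C; soluble protein was the supernatant after 21,000xg for 90 min. Soluble protein was quantified by TMTpro 16plex LC-MS/MS with channel sums equalised, and reported as log2 fold change in thermal stability against DMSO controls, with values from duplicates.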

[1] = compound: C/C(=N\NC(=O)C1=CC(=CC=C1)S(=O)(=O)N2CCOCC2)/C3=C(C=CC(=C3)Cl)O
Method in brief: as §1

[2] = compound: C1=CC(=CC=C1C2=NC3=C(N2)C=C(C=C3)C(=O)N)OC4=CC=C(C=C4)Cl
Method in brief: as §1

[3] = compound: C1=CC2=C(C=CC(=C2)/C=C\3/C(=O)NC(=NCC4=CC=CS4)S3)N=C1
Method in brief: as §1

[4] = compound: C1=CC2=NC=CN=C2C=C1/C=C/3\C(=O)NC(=O)S3
Method in brief: as §1

[5] = compound: C1=CC=C(C=C1)C2=NC(=C(N2)C3=CC=NC=C3)C4=CC(=C(C=C4)Cl)O
Method in brief: as §1

[6] = compound: C1=CC=C2C(=C1)C3=NNC4=CC=CC(=C43)C2=O
Method in brief: as §1

[7] = compound: C1CCN(C1)C(=O)NC2=CC=CC(=C2)NC3=NC=C(C(=N3)NCCC4=CN=CN4)Br
Method in brief: as §1

[8] = compound: C1CN(CCC1(CC2=CC=C(C=C2)Cl)N)C3=NC=NC4=C3C=CN4
Method in brief: as §1

IRAK-1-4 Inhibitor I = compound: C1COCCN1CCN2C3=CC=CC=C3N=C2NC(=O)C4=CC(=CC=C4)[N+](=O)[O-] [IRAK-1-4 Inhibitor I]
Method in brief: as §1

ibrutinib = compound: C=CC(=O)N1CCC[C@@H](n2nc(-c3ccc(Oc4ccccc4)cc3)c3c(N)ncnc32)C1 [ibrutinib]
Method in brief: as §1

[9] = compound: CC(=O)c1cnc2ccc(-c3cc(Cl)c(O)c(Cl)c3)nc2c1N[C@H]1CC[C@H](CN(C)C)CC1
Method in brief: as §1

ralimetinib = compound: CC(C)(C)Cn1c(N)nc2ccc(-c3[nH]c(C(C)(C)C)nc3-c3ccc(F)cc3)nc21 [ralimetinib]
Method in brief: as §1

[10] = compound: CC(C)(O)CC(=O)NCCn1ccc2ncnc(Nc3ccc(Oc4cccc(C(F)(F)F)c4)c(Cl)c3)c21
Method in brief: as §1

[11] = compound: CC(C)C1=C2N=C(C=C(N2N=C1)NCC3=CC=CC=C3)NCCCCCCN
Method in brief: as §1

[12] = compound: CC1=C(C(CC(=O)N1)C2=CC=C(C=C2)C(F)(F)F)C(=O)NC3=C(C=C4C(=C3)C=NN4)F
Method in brief: as §1

[13] = compound: CC1=C(C2=C(C=C1)C(=O)C3=CC=CC=C3N2CCCN)C
Method in brief: as §1

[14] = compound: CC1=C(C=C(C=C1)NC(=O)C2=CC(=CC=C2)C(C)(C)C#N)NC3=CC4=C(C=C3)N=CN(C4=O)C
Method in brief: as §1

[15] = compound: CC1=C(C=C(C=C1)NC(=O)C2=CC(=CC=C2)N(C)C)NC(=O)C3=CC=C(C=C3)O
Method in brief: as §1

[16] = compound: CC1=CC=C(C=C1)SC2=C3C=C(SC3=CN=C2)C(=O)N
Method in brief: as §1

UniProt Q8TEQ8, sequence (Q8TEQ8 whole entry, looked up): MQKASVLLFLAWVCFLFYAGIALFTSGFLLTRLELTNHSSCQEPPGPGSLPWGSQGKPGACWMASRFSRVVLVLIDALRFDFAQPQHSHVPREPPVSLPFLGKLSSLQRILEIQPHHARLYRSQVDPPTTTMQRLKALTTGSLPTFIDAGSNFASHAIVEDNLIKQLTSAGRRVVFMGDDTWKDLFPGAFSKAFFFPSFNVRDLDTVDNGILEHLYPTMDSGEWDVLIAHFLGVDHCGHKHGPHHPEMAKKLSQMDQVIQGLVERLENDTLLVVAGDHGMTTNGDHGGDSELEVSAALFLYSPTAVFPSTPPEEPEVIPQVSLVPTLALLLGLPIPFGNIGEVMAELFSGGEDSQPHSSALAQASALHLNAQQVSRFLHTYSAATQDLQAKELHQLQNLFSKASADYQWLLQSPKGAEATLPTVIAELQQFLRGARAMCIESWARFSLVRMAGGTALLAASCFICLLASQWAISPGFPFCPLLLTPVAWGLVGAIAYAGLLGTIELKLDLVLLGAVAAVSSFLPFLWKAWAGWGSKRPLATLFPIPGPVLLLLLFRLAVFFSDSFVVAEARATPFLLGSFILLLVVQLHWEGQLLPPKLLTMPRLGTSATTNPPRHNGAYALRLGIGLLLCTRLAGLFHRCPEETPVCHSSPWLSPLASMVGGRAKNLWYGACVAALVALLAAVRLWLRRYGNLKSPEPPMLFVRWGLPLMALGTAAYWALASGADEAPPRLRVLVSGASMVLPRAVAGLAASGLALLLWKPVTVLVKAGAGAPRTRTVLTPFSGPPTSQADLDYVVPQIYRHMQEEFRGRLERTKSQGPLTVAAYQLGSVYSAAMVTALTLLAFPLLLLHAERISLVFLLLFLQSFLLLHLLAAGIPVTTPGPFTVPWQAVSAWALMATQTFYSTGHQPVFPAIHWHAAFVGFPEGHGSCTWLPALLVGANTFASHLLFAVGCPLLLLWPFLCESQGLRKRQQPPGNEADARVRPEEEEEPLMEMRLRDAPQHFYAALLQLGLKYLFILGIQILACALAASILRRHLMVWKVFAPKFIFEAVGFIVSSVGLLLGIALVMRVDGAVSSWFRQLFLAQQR
UniProt O75569, sequence (O75569 whole entry, looked up): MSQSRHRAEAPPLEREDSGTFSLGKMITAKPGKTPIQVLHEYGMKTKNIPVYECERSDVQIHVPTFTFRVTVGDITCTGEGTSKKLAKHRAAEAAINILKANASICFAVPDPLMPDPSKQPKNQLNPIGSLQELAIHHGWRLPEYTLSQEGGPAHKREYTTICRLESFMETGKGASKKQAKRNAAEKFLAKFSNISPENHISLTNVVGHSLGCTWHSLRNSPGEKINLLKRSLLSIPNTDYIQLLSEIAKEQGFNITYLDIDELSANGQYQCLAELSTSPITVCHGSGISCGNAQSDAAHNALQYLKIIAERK
UniProt Q03393, sequence (Q03393 whole entry, looked up): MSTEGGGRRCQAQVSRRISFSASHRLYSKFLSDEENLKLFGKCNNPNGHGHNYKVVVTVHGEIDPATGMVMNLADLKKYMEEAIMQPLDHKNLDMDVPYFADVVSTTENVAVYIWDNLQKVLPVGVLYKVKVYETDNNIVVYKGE
UniProt P28340, sequence (P28340 whole entry, looked up): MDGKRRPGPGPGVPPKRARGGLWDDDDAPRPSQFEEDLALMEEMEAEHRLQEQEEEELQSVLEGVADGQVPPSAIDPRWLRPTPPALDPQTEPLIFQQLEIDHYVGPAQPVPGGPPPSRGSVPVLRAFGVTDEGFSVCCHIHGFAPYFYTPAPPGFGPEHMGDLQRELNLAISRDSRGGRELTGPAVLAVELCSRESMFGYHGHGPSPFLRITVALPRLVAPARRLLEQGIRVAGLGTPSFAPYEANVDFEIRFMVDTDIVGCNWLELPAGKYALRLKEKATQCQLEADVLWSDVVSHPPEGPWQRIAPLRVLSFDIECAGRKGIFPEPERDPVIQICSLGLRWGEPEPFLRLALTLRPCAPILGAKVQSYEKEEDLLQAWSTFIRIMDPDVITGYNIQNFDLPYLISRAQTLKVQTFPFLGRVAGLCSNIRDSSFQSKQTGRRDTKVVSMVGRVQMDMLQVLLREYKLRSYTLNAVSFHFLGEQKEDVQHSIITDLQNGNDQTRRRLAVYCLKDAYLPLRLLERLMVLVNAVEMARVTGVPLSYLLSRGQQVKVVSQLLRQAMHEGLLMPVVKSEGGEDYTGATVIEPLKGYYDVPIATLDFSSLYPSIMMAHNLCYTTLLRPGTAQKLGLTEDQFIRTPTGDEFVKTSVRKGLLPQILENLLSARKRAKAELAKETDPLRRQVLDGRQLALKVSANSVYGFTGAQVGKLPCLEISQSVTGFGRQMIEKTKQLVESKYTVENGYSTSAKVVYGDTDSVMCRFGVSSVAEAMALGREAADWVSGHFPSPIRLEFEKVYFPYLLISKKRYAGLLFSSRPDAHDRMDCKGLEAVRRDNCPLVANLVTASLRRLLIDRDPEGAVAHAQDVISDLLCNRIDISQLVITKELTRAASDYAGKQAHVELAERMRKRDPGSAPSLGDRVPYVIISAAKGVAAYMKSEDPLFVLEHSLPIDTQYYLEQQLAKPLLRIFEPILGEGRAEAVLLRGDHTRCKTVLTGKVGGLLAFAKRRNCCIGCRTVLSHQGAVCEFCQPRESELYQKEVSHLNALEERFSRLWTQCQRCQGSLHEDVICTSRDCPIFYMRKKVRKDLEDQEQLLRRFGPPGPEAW
UniProt P13667, sequence (P13667 whole entry, looked up): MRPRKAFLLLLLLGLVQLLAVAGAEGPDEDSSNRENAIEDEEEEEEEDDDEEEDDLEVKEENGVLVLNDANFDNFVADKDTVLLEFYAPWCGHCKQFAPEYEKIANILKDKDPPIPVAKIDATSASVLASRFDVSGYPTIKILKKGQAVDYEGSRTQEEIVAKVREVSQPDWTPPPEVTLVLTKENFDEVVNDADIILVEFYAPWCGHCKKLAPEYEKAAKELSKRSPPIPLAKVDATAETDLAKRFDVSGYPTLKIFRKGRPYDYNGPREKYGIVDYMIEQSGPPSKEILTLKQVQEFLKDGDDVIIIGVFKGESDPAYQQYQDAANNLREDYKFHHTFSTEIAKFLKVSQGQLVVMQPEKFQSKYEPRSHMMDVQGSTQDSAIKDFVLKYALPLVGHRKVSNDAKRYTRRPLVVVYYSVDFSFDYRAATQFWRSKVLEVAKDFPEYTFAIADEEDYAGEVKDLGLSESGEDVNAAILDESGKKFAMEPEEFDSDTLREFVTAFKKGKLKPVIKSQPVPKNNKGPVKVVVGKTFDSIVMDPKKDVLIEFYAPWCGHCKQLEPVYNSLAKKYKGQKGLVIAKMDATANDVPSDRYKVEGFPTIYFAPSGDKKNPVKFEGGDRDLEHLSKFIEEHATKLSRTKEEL
UniProt Q8N8N7, sequence (Q8N8N7 whole entry, looked up): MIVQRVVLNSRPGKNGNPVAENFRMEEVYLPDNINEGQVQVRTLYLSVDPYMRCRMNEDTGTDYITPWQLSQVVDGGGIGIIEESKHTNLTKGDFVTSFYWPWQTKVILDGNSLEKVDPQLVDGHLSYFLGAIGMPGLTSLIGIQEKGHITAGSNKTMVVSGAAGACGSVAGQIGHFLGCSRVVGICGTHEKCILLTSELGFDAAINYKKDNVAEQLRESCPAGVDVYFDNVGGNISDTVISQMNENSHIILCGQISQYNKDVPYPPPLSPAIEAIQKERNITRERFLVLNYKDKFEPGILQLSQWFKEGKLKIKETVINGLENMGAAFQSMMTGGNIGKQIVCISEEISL
UniProt Q14671, sequence (Q14671 whole entry, looked up): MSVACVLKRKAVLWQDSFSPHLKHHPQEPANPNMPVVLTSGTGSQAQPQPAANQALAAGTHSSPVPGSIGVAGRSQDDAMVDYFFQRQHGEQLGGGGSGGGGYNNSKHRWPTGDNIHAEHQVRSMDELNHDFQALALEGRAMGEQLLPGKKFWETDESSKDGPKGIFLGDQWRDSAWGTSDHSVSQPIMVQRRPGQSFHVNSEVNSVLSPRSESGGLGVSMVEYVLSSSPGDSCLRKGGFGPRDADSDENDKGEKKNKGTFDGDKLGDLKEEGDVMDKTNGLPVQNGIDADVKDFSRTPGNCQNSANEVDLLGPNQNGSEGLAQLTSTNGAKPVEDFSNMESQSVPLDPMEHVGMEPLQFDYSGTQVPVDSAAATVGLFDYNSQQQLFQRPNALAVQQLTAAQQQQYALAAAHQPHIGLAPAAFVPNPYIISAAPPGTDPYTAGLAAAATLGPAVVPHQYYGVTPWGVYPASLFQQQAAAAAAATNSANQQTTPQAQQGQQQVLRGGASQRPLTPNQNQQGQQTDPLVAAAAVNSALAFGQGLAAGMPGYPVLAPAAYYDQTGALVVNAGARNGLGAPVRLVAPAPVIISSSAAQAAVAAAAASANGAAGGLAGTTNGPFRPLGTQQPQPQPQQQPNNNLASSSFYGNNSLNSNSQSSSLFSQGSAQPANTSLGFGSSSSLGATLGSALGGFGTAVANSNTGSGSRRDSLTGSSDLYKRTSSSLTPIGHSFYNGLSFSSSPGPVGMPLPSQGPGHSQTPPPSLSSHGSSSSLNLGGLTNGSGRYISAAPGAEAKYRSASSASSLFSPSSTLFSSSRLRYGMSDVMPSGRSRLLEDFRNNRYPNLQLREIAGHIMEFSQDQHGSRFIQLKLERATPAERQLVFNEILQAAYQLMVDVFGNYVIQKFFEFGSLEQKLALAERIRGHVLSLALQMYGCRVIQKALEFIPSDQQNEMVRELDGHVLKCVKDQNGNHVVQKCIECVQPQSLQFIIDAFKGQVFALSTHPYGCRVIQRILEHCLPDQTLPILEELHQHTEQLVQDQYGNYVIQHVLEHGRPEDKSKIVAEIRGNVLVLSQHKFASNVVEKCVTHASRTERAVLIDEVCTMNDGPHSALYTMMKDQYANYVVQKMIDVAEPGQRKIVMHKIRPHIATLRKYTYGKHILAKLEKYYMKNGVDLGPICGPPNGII
UniProt Q9H2H8, sequence (Q9H2H8 whole entry, looked up): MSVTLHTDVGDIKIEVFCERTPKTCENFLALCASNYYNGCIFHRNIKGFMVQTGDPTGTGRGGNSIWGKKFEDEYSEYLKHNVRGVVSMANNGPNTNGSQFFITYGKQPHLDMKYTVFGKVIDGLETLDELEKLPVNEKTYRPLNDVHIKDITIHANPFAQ

| Target | log2 fold change (erlotinib) | log2 fold change [1] | log2 fold change [2] | log2 fold change [3] | log2 fold change [4] | log2 fold change [5] | log2 fold change [6] | log2 fold change [7] | log2 fold change [8] | log2 fold change (IRAK-1-4 Inhibitor I) | log2 fold change (ibrutinib) | log2 fold change [9] | log2 fold change (ralimetinib) | log2 fold change [10] | log2 fold change [11] | log2 fold change [12] | log2 fold change [13] | log2 fold change [14] | log2 fold change [15] | log2 fold change [16] |
| --- | --- | --- | --- | --- | --- | --- | --- | --- | --- | --- | --- | --- | --- | --- | --- | --- | --- | --- | --- | --- |
| PIGO (UniProt Q8TEQ8) | 0.179 | -0.423 | -0.266 | 0.242 | 0.132 | 0.001 | -0.285 | -0.001 | 0.117 | 0.114 | 0.093 | 0.016 | -0.039 | -0.013 | -0.068 | -0.041 | -0.05 | -0.1 | -0.047 | -0.158 |
| PRKRA (UniProt O75569) | 0.016 | -0.1 | -0.061 | -0.01 | 0.08 | 0.012 | -0.012 | -0.074 | 0.018 | 0.033 | -0.043 | -0.01 | 0.035 | 0.011 | 0.013 | 0.045 | -0.038 | 0.002 | 0.056 | 0.019 |
| PICALM (UniProt H0YEH1) | -0.004 | -0.111 | 0.053 | 0.066 | -0.021 | -0.015 | 0.106 | -0.219 | -0.333 | 0.053 | -0.077 | 0.009 | -0.035 | -0.039 | 0.05 | 0.003 | 0.014 | -0.024 | 0.012 | -0.091 |
| PFN1 (UniProt P07737) | -0.022 | -0.017 | 0.01 | 0.019 | -0.007 | -0.006 | 0.015 | -0.002 | 0.01 | -0.007 | -0.018 | -0.007 | 0.009 | 0.013 | -0.022 | -0.017 | 0.009 | 0.007 | 0 | 0.002 |
| PPME1 isoform 4 (UniProt Q9Y570) | -0.002 | -0.006 | 0.023 | -0.005 | -0.035 | 0.017 | 0.065 | 0.013 | 0.01 | -0.006 | 0.042 | 0.009 | 0.008 | 0.018 | -0.001 | -0.021 | -0.004 | -0.011 | -0.023 | 0.012 |
| PDIA4 (UniProt P13667) | -0.011 | 0.062 | 0.005 | -0.017 | -0.008 | 0.006 | 0 | 0.04 | 0.007 | -0.001 | 0.006 | -0.008 | -0.016 | 0.011 | 0.001 | -0.01 | 0.021 | -0.038 | 0.011 | 0.007 |
| PMS2 (UniProt P54278) | 0.036 | 0.012 | -0.058 | -0.005 | -0.015 | -0.028 | -0.032 | -0.013 | 0.012 | 0.001 | 0.027 | 0.032 | 0.046 | -0.047 | 0.069 | -0.038 | -0.049 | -0.019 | -0.004 | 0.002 |
| POLB (UniProt P06746) | 0.012 | 0.009 | 0.075 | 0.069 | -0.022 | 0.019 | -0.061 | -0.019 | 0.026 | -0.062 | -0.011 | -0.003 | 0.068 | -0.042 | 0.083 | 0.017 | -0.006 | -0.027 | -0.034 | -0.003 |
| POLD1 (UniProt P28340) | 0.016 | -0.05 | 0.013 | 0.008 | -0.008 | 0.015 | -0.029 | -0.006 | 0.007 | -0.01 | -0.003 | 0.014 | 0.035 | 0.018 | 0 | 0.005 | -0.012 | 0.005 | 0.02 | -0.032 |
| PTS (UniProt Q03393) | -0.018 | -0.112 | -0.018 | 0.034 | 0.001 | 0.074 | -0.023 | -0.069 | 0.002 | 0.028 | 0.213 | 0.015 | 0.021 | -0.027 | -0.041 | -0.117 | -0.102 | 0.034 | -0.013 | -0.017 |
| PTGR2 (UniProt Q8N8N7) | 0.01 | 0.064 | 0.001 | 0.065 | -0.041 | 0.054 | 0.016 | 0.015 | 0.001 | -0.035 | -0.006 | 0.026 | 0.019 | 0.068 | -0.042 | -0.011 | -0.024 | 0.006 | 0.037 | 0.029 |
| PPIL3 (UniProt Q9H2H8) | 0.022 | 0.071 | 0 | -0.016 | -0.039 | -0.012 | -0.028 | -0.004 | 0.071 | 0.03 | 0.044 | 0.029 | -0.023 | -0.028 | 0.022 | 0.001 | 0.003 | 0.011 | 0.009 | 0.005 |
| PTGS1 isoform 6 (UniProt P23219) | -0.044 | 0.118 | 0.033 | -0.105 | -0.005 | 0.086 | -0.03 | 0.008 | -0.025 | 0.061 | 0.109 | 0.022 | -0.001 | -0.075 | -0.043 | 0.023 | -0.039 | 0.023 | -0.011 | -0.026 |
| PUM1 isoform 3 (UniProt Q14671) | -0.025 | 0.051 | 0.06 | -0.028 | 0.02 | -0.052 | -0.033 | 0.01 | 0.013 | 0.011 | -0.034 | 0.009 | 0.003 | -0.031 | -0.035 | 0.032 | 0.044 | -0.435 (active) | 0.049 | 0.014 |
| PRKACA (UniProt P17612) | -0.033 | -0.056 | 0.049 | 0.016 | -0.015 | -0.015 | 0.034 | 0.234 | 0.34 | 0.015 | 0.021 | 0.767 (active) | 0.029 | -0.106 | -0.045 | 0.059 | -0.046 | -0.118 | -0.008 | -0.057 |
